Active and inactive are the calls of the source.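 Rule for the calls: active = mean inhibition above 46.68%, the untreated control wells mean plus 3 SD; inactive = the rest.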

The target in this test is Nuclear receptor coactivator 1 (Homo sapiens) (UniProt Q15788). In words: NCOA1 GAL4-fusion reporter inhibition – cell-based, luminescence, quadruplicate, confirmation (AID 588820).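 Note: 0% = DMSO wells and 100% = gossypol 36 µM treated wells.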 The conditions noted are these: HEK293 GAL4-SRC1 luciferase reporter, at 3.6 µM, hits give high values. A general note: Reporter assays use an easily measured gene product as a stand-in for the process of interest.
Nuclear receptor coactivator 1 (Homo sapiens), sequence (Q15788 whole entry, looked up, the tested form may be a part): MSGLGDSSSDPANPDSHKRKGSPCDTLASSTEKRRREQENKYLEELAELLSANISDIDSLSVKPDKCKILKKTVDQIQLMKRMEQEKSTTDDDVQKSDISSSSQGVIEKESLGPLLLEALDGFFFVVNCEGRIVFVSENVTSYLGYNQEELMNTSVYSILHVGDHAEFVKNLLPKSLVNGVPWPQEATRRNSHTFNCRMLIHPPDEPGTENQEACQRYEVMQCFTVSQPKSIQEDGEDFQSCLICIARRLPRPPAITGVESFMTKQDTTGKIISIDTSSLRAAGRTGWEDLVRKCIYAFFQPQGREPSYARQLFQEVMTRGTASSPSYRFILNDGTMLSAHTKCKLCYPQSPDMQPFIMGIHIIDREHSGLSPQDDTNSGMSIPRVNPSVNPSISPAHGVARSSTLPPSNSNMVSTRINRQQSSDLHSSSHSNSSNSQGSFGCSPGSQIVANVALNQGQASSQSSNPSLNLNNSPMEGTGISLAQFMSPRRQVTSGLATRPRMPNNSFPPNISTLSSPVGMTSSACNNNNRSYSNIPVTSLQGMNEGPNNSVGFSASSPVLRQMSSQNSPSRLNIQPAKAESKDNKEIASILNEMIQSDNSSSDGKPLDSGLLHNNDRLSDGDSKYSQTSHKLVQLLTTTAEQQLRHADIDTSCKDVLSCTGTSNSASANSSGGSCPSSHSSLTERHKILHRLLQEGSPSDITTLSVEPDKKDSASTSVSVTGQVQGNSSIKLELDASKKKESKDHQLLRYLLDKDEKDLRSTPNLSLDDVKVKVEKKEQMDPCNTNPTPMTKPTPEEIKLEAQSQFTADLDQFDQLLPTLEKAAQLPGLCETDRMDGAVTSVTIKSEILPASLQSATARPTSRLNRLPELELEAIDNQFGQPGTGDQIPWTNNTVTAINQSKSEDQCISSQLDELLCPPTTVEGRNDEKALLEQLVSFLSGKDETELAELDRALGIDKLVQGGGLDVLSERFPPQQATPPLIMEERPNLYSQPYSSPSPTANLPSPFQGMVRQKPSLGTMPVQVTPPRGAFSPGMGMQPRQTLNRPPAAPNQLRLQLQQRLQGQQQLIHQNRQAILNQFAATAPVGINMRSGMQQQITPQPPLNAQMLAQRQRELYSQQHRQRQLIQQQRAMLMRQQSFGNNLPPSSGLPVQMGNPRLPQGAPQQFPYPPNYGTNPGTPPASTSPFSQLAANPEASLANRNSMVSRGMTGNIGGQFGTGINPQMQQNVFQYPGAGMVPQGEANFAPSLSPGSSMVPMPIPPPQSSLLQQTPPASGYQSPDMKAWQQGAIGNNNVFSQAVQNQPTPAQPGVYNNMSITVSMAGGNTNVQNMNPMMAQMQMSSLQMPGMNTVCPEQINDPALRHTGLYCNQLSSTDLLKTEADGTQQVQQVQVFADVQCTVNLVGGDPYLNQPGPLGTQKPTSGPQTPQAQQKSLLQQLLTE
The inhibition is the relative decrease from the control value, in per cent. As for `NC(=O)c1sc2nc3c(c(-c4ccco4)c2c1N)CCC3`, the inhibition was 52.9% (active).

On to `COc1ccc2c(c1OC)C(=O)N1c3ccccc3C(=O)N(c3ccccc3)C21` (stereo unspecified), for which the inhibition was -5.64% (inactive).

As for `CCOc1ccc(-n2c(C)c(C(C)=O)c3cc(O)ccc32)cc1`, the inhibition is 60.8% (active).

In the case of `CC[n+]1ccccc1/C=C/c1ccc(N(C)C)cc1`, the inhibition is 15.4% (inactive).

As to `CC1CCN(c2nc3ccc(C(=O)O)cc3s2)CC1`, the inhibition was -48.3% (inactive).

As to `O=C(C1CCC(CNS(=O)(=O)c2cccs2)CC1)N1CCN(c2ccc(Cl)cc2)CC1` (stereo unspecified), the inhibition was 14.9% (inactive).

For `Cc1c2ccncc2cc2c1[nH]c1ccccc12`, the inhibition was 48.4% (active).

For the molecule `CC1CCN(Cc2c(C(=O)N/N=C/c3cc(Br)ccc3O)nnn2-c2nonc2N)CC1`, the inhibition was 84.8% (active).

As to `COc1ccc(-c2cn[nH]c2-c2ccc(OC)cc2)cc1`, the inhibition was 38.7% (inactive).

In the case of `Cc1cc(/C=C2/C(=O)NN(c3ccccc3)C2=O)c(C)n1-c1ccc(O)cc1`, the inhibition was -66% (inactive).

As for `O=C(N/N=C/c1cc(Cl)ccc1O)C(=O)Nc1ccccc1OC(F)(F)C(F)F`, the inhibition was 37.7% (inactive).

With `CN(C)CC(C(=O)c1ccccc1)c1ccccc1` (stereo unspecified), the inhibition is 32% (inactive).

As to `Nc1nccc(-c2ccc(-n3cnc4ccccc43)cc2)n1`, the inhibition was 57.7% (active).

As for `Cc1nc2ccc(NC(=O)c3ccc(Cl)c(S(=O)(=O)N(C)c4ccccc4)c3)cc2s1`, the inhibition was 3.35% (inactive).

In the case of `CC(=O)NC(C)c1cc(Cl)c2cccnc2c1O` (stereo unspecified), the inhibition was 10.6% (inactive).

For `COc1ccc(-c2csc(NC(=O)C3CCN(c4ncnc5sc(C)c(C)c45)CC3)n2)cc1OC`, the inhibition was 23.8% (inactive).

Source of the values: PubChem BioAssay.
